# Results as given in the supplement of paper PMC6555819.
# Tested on: VDR:RXRa (NR concentration 270 nM, RXRa partner concentration 90 nM)
# Assay: PBM binding z-score (relative to random genomic background probes); higher = stronger binding; sequences stand for … in GC…GCGATTGACAGCGTAGAATGAAGG
# Protocol: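 Protein-binding microarray (Agilent 4x180K custom design, double-stranded 60-nt probes: 5' GC cap, 34-nt variable region, 24-nt constant primer region; full probe sequence given). Purified or IVT nuclear receptor:RXRα heterodimers (3:1 NR:RXRα, mostly 270:90 nM) or homodimers were incubated for 1 h in PBS with 2% milk and no ligand, then detected with Alexa488 antibodies. Fluorescence from o1-orientation probes (~5 replicates averaged) was converted to z-scores against 500 random hg19 background probes. Variable regions are seed direct-repeat (DR0–DR5) sites, all their single-nucleotide variants and half-site ablations.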
row,Sequence,PBM binding z-score
1,TCTTGTAGATCAACAGGTTAAGAAAGCTGGCCAA,0.855
2,ATCGAAAGGTCGAGGTGAGTATCGAGAAAGGGAA,2.57
3,GCGACTGGGGCAAAGCAGGTTACAATAAGGTTGG,0.294
4,TCTCGGAGGATACGAAAGGTCAGAGCTCGACATC,2.6
5,CCTATTAGTTGACCATAAGGGCAAGCGAAGCTCG,0.92
6,CCTAGTTGGTCAGGAGGTAACACACCGGATATGA,0.461
7,CCGACTGGGGCATAAGGTTACCACAAGCCAGCCC,0.105
8,GCGACTGGGGCATCAGCAGGTCACCATAACTTAA,1.75
9,CCTTACGGGTCACGAGATTATAGCACGACGAGCG,3.55
10,ACAGACAGGTGATGAAGGAAACTCAGGCTATCAT,-0.266
11,TCATATAGGTAAAAGGTTAAAGTCGGTGTGGTAA,2.73
12,ATATGTAGGTTACATCCGGGTTATTCAGGCTATG,1.68
13,CCTACTGGACCACGAAAGGTCATTGATTCAGTGA,4.17
14,ATATGTAGGTTTGCTGGGGTCATTCAGACTAGGC,5.56
15,CAAACTATGTCACGAAAGGTCAAAGTCGAATGAC,5.07
16,CTACCAAGGTGTACAAGGTCGTTGATTACTATTC,2.39
17,AGTCAAAGTTCAGGACCAGGTAACGTAAAGCACG,2.41
18,GCTAGCAGGCCCTTTGGGTCACTCAATGACGGGC,-0.206
19,ATAACAAGGTGATCGTGAGGTCGTTGATACTAAC,2.97
20,GCTGCTAGGTCAGGTCGGTCAGCTAACGGGTACG,1.09

row,Sequence,PBM binding z-score
1,CCTATTAGTTGACCATACGGGCAACCGAAGCTCG,0.598
2,CGTCCAAGGTCATGGTCAGTGAAAGAGACTCGAA,4.3
3,ATCTCTAGGTAAGACTCAGTTCAGTGATGAACGC,0.927
4,CGTTACGGGTCAAGGTTATAGCACGGGTGGTACG,3.62
5,TGAATGAGGTAATAAGATCAGGGAACGTTGCAAA,-0.334
6,ATCGAAAGGTCGTGAGGTGAGAATACAGAAAGGC,3.48
7,CGTCCAAGGTCATAGGAGGTCAGTGGAGACAGAT,6.87
8,CCAGACAGGTGAAAGGTAACTCAGTCTGGTACGC,0.989
9,ACTATTAGTTGACGTAGGGCAACCGATACGACGC,0.19
10,TCTAGCAGGCCAGAGTGTCACTCAAGAGGTACGG,-0.00537
11,CCGACTGGGGCAAAGGCTACCATACTCAGTACGA,-0.358
12,CCTCGGAGGACAGAAGCTCAGAGCTGTCCGCTTT,-0.941
13,ATATATAGGTTACATCCGGGTCATTCAGGCTATG,4.58
14,TCTCGCAGGACACGAAAGGTCAGAGCTCGACATC,2.89
15,ACTTACGGGTCAACGAGGTGATAGCACGCGTATA,6.61
16,GCAGACAGGTGAAACGGAGGTAACTCAGGGTGGC,-0.2
17,CCAAACAGGTGAGAAGGTAACTCAGCCTCGATTA,-0.0119
18,GTACCAAGGTGAGTAGGTCGTTGATGAGTAGGCG,0.177
19,AGAACGAGGGCAATGAGATGATAGCACGGGTGGC,0.474
20,AGAACGAGGGCAATGTGTTGATAGCACGGGTGGC,0.824
